# Data published in PubChem BioAssay.
# Calls of active or inactive are those of the source.
# How the values were obtained:
# [1] = test system: Plasmodium falciparum Sir2 (PF13_0152, Sir2A); assay: pfSir2 binders on small-molecule microarrays, primary screen, biochemical, small-molecule microarray, 635 nm fluorescence (AID 1098); settings: small-molecule microarray binding, fluorescence 635 nm; higher = more signal;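 also: score merges spot fluorescence intensity with its signal-to-noise ratio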
# [2] = small-molecule microarray binders of probe aDKK1, primary screen, biochemical, biotinylated probe, 635/667 nm fluorescence (AID 1099); settings: higher = more signal;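 also: score merges 667nm spot fluorescence with signal to noise across triplicate slides; reference of the scale not given here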
# [3] = small-molecule microarray binders of probe aCHRDL2, primary screen, biochemical, biotinylated probe, 635/667 nm fluorescence (AID 1100); settings: higher = more signal
# [4] = splicing luciferase reporter signal modulators, primary screen, spliceosome inhibition project, cell-based, HEK293, splice +/- reporter (AID 1101); settings: luminescence, 24 h, higher = more signal, called active from +8 up or from −8 down;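 also: HEK293 cells carrying a splicing-competent luciferase reporter gene; test concentration not given here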
# [5] = biological target: Fibroblast growth factor 10 (Homo sapiens) (UniProt O15520); assay: FGF10 binders on small-molecule microarrays, primary screen, biochemical, small-molecule microarray, 635 nm fluorescence (AID 1102); settings: FGF10 binding, fluorescence 635 nm, higher = more signal
# [6] = test system: glycogen synthase kinase-3 (GSK3A per assay name; protocol says GSK3B); assay: GSK3 binders on small-molecule microarrays, primary screen, biochemical, small-molecule microarray, 635 nm fluorescence, GSK3A (AID 1103); settings: small-molecule microarray binding, fluorescence 635 nm; higher = more signal; also: the record names both GSK3A and GSK3B
# [7] = biological target: Epidermal growth factor receptor (Homo sapiens) (UniProt P00533); assay: EGFR binders on small-molecule microarrays, primary screen, biochemical, small-molecule microarray, 635 nm fluorescence (AID 1104); settings: EGFR binding, higher = more signal;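 also: score merges 667 nm emission intensity with spot signal to noise over triplicate slides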
# [8] = biological target: Follistatin-related protein 3 (Homo sapiens) (UniProt O95633); assay: FSTL3 binders on small-molecule microarrays, primary screen, biochemical, small-molecule microarray, 635 nm fluorescence (AID 1105); settings: FSTL3 binding, higher = more signal;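 also: score merges emission near 667 nm and signal to noise per printed spot across three slides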
# [9] = biological target: Dickkopf-related protein 1 (Homo sapiens) (UniProt O94907); assay: DKK1 binders on small-molecule microarrays, primary screen, biochemical, small-molecule microarray, 635 nm fluorescence scan (AID 1106); settings: DKK1 binding, higher = more signal;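 also: score merges emission near 667 nm with signal to noise over three replicate slides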
# [10] = test system: Inhibin beta A chain (activin A); assay: INHBA (activin A) binders on microarrays, primary screen, biochemical, small-molecule microarray, 635 nm fluorescence scan (AID 1107); settings: small-molecule microarray binding, higher = more signal;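 also: mouse activin A protein probed at 4.33 µg/mL on printed slides; score merges bound-protein fluorescence near 667 nm with spot signal-to-noise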
# Sequence of Follistatin-related protein 3 (Homo sapiens) (O95633 whole entry, looked up): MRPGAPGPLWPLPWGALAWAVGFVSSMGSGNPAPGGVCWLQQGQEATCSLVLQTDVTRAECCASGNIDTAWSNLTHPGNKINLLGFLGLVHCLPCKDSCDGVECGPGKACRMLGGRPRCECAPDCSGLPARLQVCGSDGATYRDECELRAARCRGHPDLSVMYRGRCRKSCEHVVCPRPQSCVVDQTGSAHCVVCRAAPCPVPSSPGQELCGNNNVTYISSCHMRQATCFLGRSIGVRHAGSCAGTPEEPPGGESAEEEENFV
# Sequence of Epidermal growth factor receptor (Homo sapiens) (P00533 whole entry, looked up): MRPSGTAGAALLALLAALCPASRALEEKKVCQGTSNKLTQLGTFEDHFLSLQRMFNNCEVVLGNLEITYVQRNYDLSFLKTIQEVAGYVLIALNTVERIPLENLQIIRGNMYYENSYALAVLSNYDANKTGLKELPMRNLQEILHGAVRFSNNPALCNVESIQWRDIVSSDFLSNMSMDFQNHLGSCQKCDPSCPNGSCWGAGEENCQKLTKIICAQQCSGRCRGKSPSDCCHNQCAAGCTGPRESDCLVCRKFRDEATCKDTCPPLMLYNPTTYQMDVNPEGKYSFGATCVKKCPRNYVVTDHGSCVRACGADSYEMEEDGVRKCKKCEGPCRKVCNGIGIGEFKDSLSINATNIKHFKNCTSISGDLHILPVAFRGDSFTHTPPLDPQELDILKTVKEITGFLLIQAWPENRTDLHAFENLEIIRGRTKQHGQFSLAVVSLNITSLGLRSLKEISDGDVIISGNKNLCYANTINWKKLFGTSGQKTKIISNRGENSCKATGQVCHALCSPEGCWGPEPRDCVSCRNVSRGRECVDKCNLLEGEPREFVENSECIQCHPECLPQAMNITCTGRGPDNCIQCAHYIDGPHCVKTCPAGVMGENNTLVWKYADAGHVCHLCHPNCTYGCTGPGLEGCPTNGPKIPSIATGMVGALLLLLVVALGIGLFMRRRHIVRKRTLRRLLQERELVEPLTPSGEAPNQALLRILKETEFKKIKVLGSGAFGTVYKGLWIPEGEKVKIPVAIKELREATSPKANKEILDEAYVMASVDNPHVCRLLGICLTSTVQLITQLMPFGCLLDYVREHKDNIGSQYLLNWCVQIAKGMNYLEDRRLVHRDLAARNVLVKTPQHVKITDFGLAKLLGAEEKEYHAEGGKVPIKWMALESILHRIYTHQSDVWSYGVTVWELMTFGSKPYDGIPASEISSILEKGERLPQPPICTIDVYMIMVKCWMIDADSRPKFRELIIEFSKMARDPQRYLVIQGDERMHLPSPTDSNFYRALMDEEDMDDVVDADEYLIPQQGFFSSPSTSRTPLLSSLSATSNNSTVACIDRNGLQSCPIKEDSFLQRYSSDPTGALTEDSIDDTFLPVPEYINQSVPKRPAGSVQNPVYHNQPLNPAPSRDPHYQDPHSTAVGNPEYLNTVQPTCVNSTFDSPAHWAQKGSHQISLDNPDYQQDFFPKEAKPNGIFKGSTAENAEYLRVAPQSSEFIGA
# Sequence of Fibroblast growth factor 10 (Homo sapiens) (O15520 whole entry, looked up): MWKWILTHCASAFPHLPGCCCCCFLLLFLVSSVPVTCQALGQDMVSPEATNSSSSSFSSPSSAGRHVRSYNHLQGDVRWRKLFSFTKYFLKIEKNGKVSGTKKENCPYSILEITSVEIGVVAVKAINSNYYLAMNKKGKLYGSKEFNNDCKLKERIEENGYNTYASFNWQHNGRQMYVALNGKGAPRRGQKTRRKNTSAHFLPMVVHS
# Sequence of Dickkopf-related protein 1 (Homo sapiens) (O94907 whole entry, looked up): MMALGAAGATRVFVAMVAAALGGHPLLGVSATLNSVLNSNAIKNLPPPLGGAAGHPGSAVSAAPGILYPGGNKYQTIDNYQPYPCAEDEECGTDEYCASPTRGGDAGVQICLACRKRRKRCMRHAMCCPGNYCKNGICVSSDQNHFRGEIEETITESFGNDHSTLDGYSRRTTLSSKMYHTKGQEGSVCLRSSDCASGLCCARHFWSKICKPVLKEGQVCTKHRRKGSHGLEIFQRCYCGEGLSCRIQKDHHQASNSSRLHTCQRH
Structure (SMILES),composite z-score [1],composite z-score [2],composite z-score [3],z-score [4],composite z-score [5],composite z-score [6],composite z-score [7],composite z-score [8],composite z-score [9],composite z-score [10]
NCCCCCCNC(=O)[C@@H]1C[C@@H]2C(=O)N3CCC[C@H]3C(=O)N2[C@@H]1c1ccc(O)cc1,1.27,0.0265,0.0978,0.364 (inactive),1.01,1.3,0.235,0.318,1.02,0.123
O=C1O[C@@H](c2ccccc2)[C@@H](c2ccccc2)N2[C@@H](c3ccc(O)cc3)[C@]3(C(=O)Nc4ccc(C#CCCO)cc43)[C@@H](C(=O)NC[C@H](O)c3ccccc3)[C@H]12,-0.029,-0.301,0.785,0.0041 (inactive),-1.01,-0.375,-0.637,-0.802,-1.26,-0.926
CN1C(=O)[C@@]2(CCS(=O)(=O)c3ccccc3)N=C(c3ccc(OCCCO)cc3)O[C@H]2c2ccccc21,1.12,0.0859,0.861,-1.06 (inactive),0.939,1.32,0.364,1.05,0.172,0.615
CC(C)CNC(=O)[C@@H]1c2ccccc2C(=O)N(Cc2cc(F)cc(C(F)(F)F)c2)[C@H]1c1ccc(CO)cc1,0.311,0.806,1.01,-0.621 (inactive),0.301,0.13,-0.315,0.328,0.258,0.669
CN(C)CCCNC(=O)[C@@H]1c2ccccc2C(=O)N(CC23CC4CC(CC(C4)C2)C3)[C@H]1c1ccc(CO)cc1,1.15,-0.46,0.296,-0.751 (inactive),1.17,0.98,0.425,1.15,0.872,-0.111
COc1ccc(C#Cc2ccc3c(c2)[C@]2(C(=O)N3)[C@H](C(=O)N3CCc4cc(OC)c(OC)cc4C3)[C@H]3C(=O)O[C@H](c4ccccc4)[C@H](c4ccccc4)N3[C@@H]2c2ccc(O)cc2)cc1,0.822,-0.29,-0.178,-0.00287 (inactive),0.851,1.29,0.537,0.957,0.513,-0.214
Cc1ccc(S[C@]2(C(=O)NC3CC3)CC(=O)N(Cc3ccccc3Cl)[C@@H]2c2ccc(CO)cc2I)cc1,1.35,0.633,0.873,-0.447 (inactive),1.4,1.27,-0.172,0.41,0.122,1.03
CN(C)CCCCNC(=O)[C@H]1C[C@H]2C(=O)N[C@@H](CCCCN(C)C)C(=O)N2[C@H]1c1cccc(OCCO)c1,1.12,-0.199,-0.434,-0.404 (inactive),1.21,1.29,0.514,1.11,0.418,0.0714
COC(=O)[C@@]1(Cc2ccc(F)cc2)[C@H]2c3cc(C(=O)N4CCCC4)n(CCF)c3C[C@H]2CN1C(=O)c1ccccc1,1.62,1.98,1.02,-1.72 (inactive),0.876,0.306,-0.0069,0.418,0.555,1.03
CC1CC/C=C\[C@H]2OC34C=CCN(C(C)C)C(=O)[C@H]3N(CCCCCO)C(=O)[C@@H]4C2C(=O)O1 (stereo not given in full),0.382,-0.0733,0.655,-0.356 (inactive),-0.82,-0.609,-1.4,-1.05,-1.73,-0.15
COc1cc(CO)cc(I)c1O[C@H]1C=C(C(=O)NCCO)C[C@@H](NCc2ccccc2F)[C@@H]1O,0.947,-0.28,-0.18,-0.977 (inactive),1.06,0.417,0.152,0.638,0.239,0.0253
C=C(C(=O)CC[C@H](OC(=O)c1cccnc1)c1ccc(CO)o1)C(C)C,1.08,0.0114,-0.239,0.586 (inactive),0.866,0.836,0.0193,0.406,0.603,0.935
Cc1ccc(S[C@]2(C(=O)NCC(C)C)CC(=O)N(Cc3ccccc3Cl)[C@@H]2c2ccc(CO)cc2I)cc1,1.22,0.117,0.791,-0.611 (inactive),-0.85,-0.408,-0.409,-0.615,-0.557,0.67
C=CCC(OC(C)=O)[C@@H]1[C@@H](N(Cc2ccc(-c3ccccc3)cc2)C(=O)c2cccc3ccccc23)c2cc(OCCCO)ccc2N1C(=O)Cc1ccc2ccccc2c1 (stereo not given in full),-0.417,0.122,0.425,-0.862 (inactive),0.0665,-0.202,-0.062,-0.0827,-0.169,0.796
CC(=O)NCCCC[C@@H]1NC(=O)[C@@H]2C[C@H](C(=O)O)[C@H](c3ccc(O)cc3)N2C1=O,1.66,-0.106,1.06,-0.905 (inactive),-0.947,-1.18,-1.7,-1.98,-1.46,-2.08
CCCCC(=C=CC[C@@H](O)c1ccc(OCCO)cc1)C[C@@H](O)COCc1ccccc1,1.27,-0.338,-0.212,-0.784 (inactive),1.01,-0.0016,-0.3,0.245,0.111,0.856

Structure (SMILES),composite z-score [1],composite z-score [2],composite z-score [3],z-score [4],composite z-score [5],composite z-score [6],composite z-score [7],composite z-score [8],composite z-score [9],composite z-score [10]
C=CCN1C(=O)[C@@]2(O[C@@H](CCn3cc([C@H](O)c4ccccc4)nn3)[C@H]([Si](C)(C)c3ccc(OC)cc3)[C@H]2C)c2ccccc21,1.52,-0.0203,0.0047,-0.56 (inactive),0.756,0.658,0.32,1.19,0.694,0.0239
C=C[C@H](COC(C)=O)NS(=O)(=O)c1ccc(Br)cc1,0.786,-0.247,-0.272,0.485 (inactive),-0.28,-0.384,0.141,0.128,0.516,0.294
[N-]=[N+]=Nc1ccccc1[C@@H]1OC(c2ccc(OCCCO)cc2)=N[C@]1(CCS(=O)(=O)c1ccccc1)C(=O)NCCN1CCOCC1,1.25,1.1,1.2,-0.582 (inactive),0.832,1.29,0.652,0.374,-0.0291,1.28
O=C1c2ccccc2[C@](Cc2ccccc2I)(C(=O)NCCN2CCOCC2)[C@H](c2ccc(CO)cc2)N1Cc1ccccc1,1.21,1.05,0.345,-0.825 (inactive),0.712,1.04,0.167,1.04,0.352,0.59
COc1ccc([Si](C)(C)[C@H]2[C@H](CCn3cc([C@H](O)c4ccccc4)nn3)O[C@@]3(C(=O)N(Cc4cccc(N5C(=O)c6cccc7cccc5c67)c4)c4ccccc43)[C@@H]2C)cc1,0.661,-0.0526,0.837,-0.762 (inactive),-0.718,-1.22,-1.04,-1.4,-1.66,-0.456
O=C1OCC=C[C@H]2OC34C=CCN(c5ccc(Cl)cc5)C(=O)[C@H]3N(CCCCCO)C(=O)[C@@H]4[C@@H]12 (stereo not given in full),0.311,-0.204,0.822,-0.784 (inactive),-1.23,-1.26,-1.44,-1.51,-1.22,-0.262
CC(C)CCC[C@@H](C)[C@H]1CC[C@@]2(C)C3=C(CC[C@]12C)[C@@]1(C)CC[C@H](OC(=O)c2ccc(Br)cc2)C(C)(C)C1CC3 (stereo not given in full),0.27,-0.153,-0.331,-1.13 (inactive),0.609,0.55,0.593,0.506,0.391,0.26
CC(C)C[C@@H]1NC(=O)[C@H]2C[C@@H](C(=O)NCCCCCC[N+](C)(C)C)[C@@H](c3cccc(OCCO)c3)N2C1=O,1.14,-0.231,-0.0365,-0.713 (inactive),0.293,0.661,0.109,0.504,0.438,0.682
O=C1C[C@@](C(=O)NCC(F)(F)F)(c2ccc([N+](=O)[O-])cc2)[C@@H](c2ccc(CO)cc2)N1C1CCCCC1,1.65,0.74,0.843,-0.684 (inactive),0.86,1.31,0.308,1.03,0.172,0.563
CCCCN1CC=CC23O[C@@H]4/C=C\CCC(C)OC(=O)C4[C@H]2C(=O)N(CCCCCCO)[C@@H]3C1=O (stereo not given in full),0.906,-0.264,0.402,0.142 (inactive),0.107,-0.782,-0.63,-1.04,-0.842,0.703
C[C@]1(C(=O)NC2CC2)c2ccccc2C(=O)N(Cc2ccc(OC(F)(F)F)cc2)[C@H]1c1ccc(CO)cc1,-0.419,-0.0414,0.755,0.765 (inactive),-0.326,-0.0882,-0.617,-0.409,-0.758,0.781
CCOC(=O)C[C@H]1[C@H](OC(=O)c2ccc(-c3ccccc3)cc2)[C@@H](NC(=O)C2CCCCC2)c2cc(OCCCO)ccc2N1C(=O)c1ccccc1,0.3,-0.141,-0.464,-0.0213 (inactive),0.616,0.258,0.0979,0.584,0.237,0.117
CC(C)c1ccc(NN2C(C(O)c3ccco3)C=CC3C(=O)N(c4ccccc4)C(=O)C32)cc1 (stereo not given),1.02,0.978,1.09,0.165 (inactive),0.783,1.3,0.0401,1.22,0.191,1.14
C=CCN1Cc2ccccc2C[C@@]2(N=C(c3ccc(OCCCO)cc3)O[C@H]2c2ccccc2)C1=O,0.907,0.189,0.512,6.55 (inactive),1.17,1.26,0.147,0.363,0.0968,1.03
CCOC(=O)C1=CC[C@@H](c2ccc([N+](=O)[O-])cc2)N(S(=O)(=O)c2ccc(C)cc2)[C@H]1c1ccccc1,0.992,0.291,0.304,-0.8 (inactive),1.21,0.154,0.764,1.26,0.293,0.521
